Measurements: PubChem BioAssay AID2732 (Emory University Molecular Libraries Screening Center, 2010)
Out of some 220,000 compounds screened, about 8,200 (3.7%) were called active.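 How the source made its calls: active means compounds that reduced the stress-induced luciferase reporter signal by more than about 70% of percent inhibition (limit read from the data); inactive means the rest.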 What follows is part of a selection rich in actives, with near analogues and random picks from the rest.

Assay: inhibitors of CHOP promoter induction, primary screen, cell-based, unfolded protein response, luciferase reporter (AID 2732);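 further: 0% = tunicamycin plus vehicle and 100% = wells without tunicamycin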
Conditions: CHO-K1 CHOP-promoter luciferase, tunicamycin-induced, 15-18 h; at 10 µM; active compounds read high

Structure (SMILES) | inhibition
COc1ccccc1N1CCN(C(=O)c2ccc(S(=O)(=O)N3CCCCC3)cc2)CC1 | 10.2% (inactive)
COC(=O)Cc1ccc(Oc2ncc(C(F)(F)F)cc2Cl)cc1 | 29.9% (inactive)
CCN(CC)S(=O)(=O)c1cc([N+](=O)[O-])ccc1NNC(=O)Nc1ccccc1 | 94.6% (active)
CCN(CC)S(=O)(=O)c1ccc2nc(CSc3nnnn3-c3ccc(O)cc3)[nH]c2c1 | 29.3% (inactive)
COc1ccc(CCNS(=O)(=O)c2cccc3cccnc23)cc1OC | 0.78% (inactive)
COc1ccccc1-n1cn[nH]c1=S | 11.5% (inactive)
CSc1ccc(NC(=O)/C=C/C(=O)O)cc1 | 6.47% (inactive)
COc1ccccc1N(CC(=O)Nc1ccc(C(F)(F)F)cc1)S(C)(=O)=O | 12.5% (inactive)
O=C(NCc1ccc2c(c1)OCO2)c1sccc1Br | 8.42% (inactive)
Cc1cccc(-c2noc(-c3ccc(F)cc3)n2)c1 | 12% (inactive)
CC/C=C/C(=O)N1CC2(CC(c3cccc(NC(=O)CC)c3)=NO2)C[C@H]1C(N)=O (some centres undefined) | -5.15% (inactive)
CC1=NN(C(=O)c2ccccc2Br)C(O)(c2cccnc2)C1 (centres undefined) | -24.4% (inactive)
CCCc1nc(NCc2ccc3c(c2)OCO3)c2nnn(Cc3ccccc3Cl)c2n1 | 70.4% (active)
NC(N)=N/N=C/c1ccc(OCc2ccc(Cl)cc2Cl)cc1 | 108% (active)
c1ccc(-c2oc3ncnc(N4CCOCC4)c3c2-c2ccccc2)cc1 | 57.6% (inactive)
O=C(c1ccc(CSc2ccccc2)cc1)N1CCCCCC1 | 23.8% (inactive)
O=c1[nH][nH]c(=O)c2cc(N3CCCC3)ccc12 | 2.26% (inactive)
Fc1ccc(/C=N/Nc2nc(-c3cccnc3)nc3ccccc23)cc1 | 1.02% (inactive)
Cc1noc(C)c1COC(=O)COc1ccc(-c2ccccc2)cc1 | 10.1% (inactive)
COc1ccc(NS(=O)(=O)c2ccc(NC(=S)NC(=O)/C=C/c3ccc(C)cc3)cc2)nn1 | 95.5% (active)
COc1cc2c(cc1OC)C(/C=C/c1ccco1)=NCC2 | 1.07% (inactive)
CC1(C)COC(c2cccn2Cc2ccccc2Cl)=N1 | 71.8% (active)
CN(C(=O)CSc1nncc2ccccc12)C1CCCCC1 | 4.17% (inactive)
O=C(Cn1cc(C(F)(F)F)ccc1=O)N/N=C/c1ccc(Cl)cc1Cl | 104% (active)

Structure (SMILES) | inhibition
Cc1ccc(-c2cc(C(=O)NN)n[nH]2)o1 | 2.15% (inactive)
COc1ccc([N+](=O)[O-])cc1N(CC(O)CN(CC(C)C)CC(C)C)S(=O)(=O)c1ccc(C)cc1 (centres undefined) | 9.51% (inactive)
Nc1nnn(CC(=O)N/N=C/c2ccccc2)n1 | 9.73% (inactive)
CCOC(=O)c1cnc(COc2ccccc2Cl)[nH]c1=O | -0.7% (inactive)
C/C(Cl)=C\Cn1c(Nc2cccc(C)c2)nc2c1c(=O)n(C)c(=O)n2C | 76.1% (active)
Cc1cc(C(=O)Nc2c(C)nn(Cc3ccccc3)c2C)on1 | 11.6% (inactive)
COc1ccc(CCN(C)CCN2C(=O)c3ccccc3C2=O)cc1OC | -9.23% (inactive)
CCOC(=O)COc1ccc([N+](=O)[O-])cc1 | 3.34% (inactive)
C#CCOCCOCCOCCNc1nc(N2CCN(C(=O)[C@H](CCC(=O)O)n3cc(C(N)CO)nn3)CC2)nc(N2CCN(C(=O)[C@H](CCCCN)n3cc(C(N)[C@H](C)CC)nn3)CC2)n1 (some centres undefined) | -9.04% (inactive)
COc1cccc(-c2nc3cc(C)ccc3o2)c1 | 61.7% (inactive)
N#Cc1c(C(F)(F)F)cc(-c2cccs2)nc1N1CCCCC1 | 12.1% (inactive)
Cc1cc2cc(CN(Cc3cccs3)Cc3nnnn3CC3CCCO3)c(=O)[nH]c2cc1C (centres undefined) | 20.8% (inactive)
Cc1ccc(-c2noc(CSc3nnc(-c4cccs4)n3C)n2)cc1 | -8.68% (inactive)
COc1cc(C)c(Cl)cc1S(=O)(=O)n1ccnc1 | 14.6% (inactive)
Oc1c(Cl)cc(Cl)c(Cl)c1Cc1c(O)c(Cl)cc(Cl)c1Cl | 93.3% (active)
COc1ccc(OCC(=O)Nc2nnc(-c3ccco3)s2)cc1 | 28.2% (inactive)
CCOc1ccc(-n2cnc3c(=O)[nH]c(N)nc32)cc1 | 8.78% (inactive)
COCCn1c(C)cc(C2=NNC(=Nc3ccc(F)cc3)SC2)c1C | -7.2% (inactive)
CC(C)c1ccc(NC(=S)NC2CC3C=CC2C3)cc1 (centres undefined) | 51.2% (inactive)
Cc1cc(OCCCCOc2ccc(C#N)cc2)ccc1[N+](=O)[O-] | 32.1% (inactive)
Cc1ccsc1C(=O)OCC(=O)c1cc(C)n(CC2CCCO2)c1C (centres undefined) | 77.8% (active)
Cn1nc(C(C)(C)C)c(NC(=O)c2sccc2Cl)c1C(C)(C)C | 3.22% (inactive)
Cc1ccc(C(=O)Nc2nc(N)n(-c3ccccc3)n2)cc1 | 12.8% (inactive)
Cc1ccc(C(=O)N2CCN(C3CCCCC3)CC2)s1 | 12.7% (inactive)

Structure (SMILES) | inhibition
O=C(CSc1nc(-c2ccco2)cc(C(F)(F)F)n1)NCc1cccs1 | 30.9% (inactive)
CCNCc1cc2cc(C)ccc2[nH]c1=O | -7.23% (inactive)
Cc1ccc2nc(-c3cccc(Br)c3)cc(C(=O)Nn3cnnc3)c2c1 | 6.71% (inactive)
CCCOc1ccccc1C1CC(=O)Nc2cc3c(cc21)OCO3 (centres undefined) | 85.8% (active)
O=C(/C=C/c1ccc(Cl)c([N+](=O)[O-])c1)c1ccc(O)cc1 | -208% (inactive)
O=[N+]([O-])c1cccc(-c2nnc3c4ccccc4c4ccccc4n23)c1 | 96.5% (active)
CCn1c(SCc2ccc(C)cc2)nnc1-c1nn(-c2ccccc2)ccc1=O | 28.9% (inactive)
Cc1cc(=O)[nH]c2nnnn12 | 8.36% (inactive)
Cn1cccc1-c1nc2ccccc2n1C | -2.65% (inactive)
CCc1cc(CNC(=O)CC2C(=O)NCCN2Cc2ccccc2C(F)(F)F)on1 (centres undefined) | 20.4% (inactive)
O=C(NC1C2CC3CC(C2)CC1C3)c1ccc(N2CCNCC2)c([N+](=O)[O-])c1 (centres undefined) | -22.1% (inactive)
COC(=O)c1ccc(S(=O)(=O)NCc2ccccc2)n1C | 15.6% (inactive)
C#CCOCCOCCOCCNc1nc(N2CCN(C(=O)[C@H](CCC(=O)O)n3cc(C(N)CO)nn3)CC2)nc(N2CCN(C(=O)[C@H](CCCCN)n3cc(C(N)CC(C)C)nn3)CC2)n1 (some centres undefined) | -22.6% (inactive)
O=C(Cc1c(F)cccc1Cl)Nc1ncc([N+](=O)[O-])s1 | 9.25% (inactive)
C=C(C)Cn1c(C)cc(C)c(S(=O)(=O)c2ccccc2C)c1=O | 72.7% (active)
CC(C)Cn1c(CN(Cc2ccccc2)Cc2ccccc2)nc2c1c(=O)n(C)c(=O)n2C | 95% (active)
N#CCCCn1c(O)c(N=NC(=O)C(O)c2ccccc2)c2ccccc21 (centres undefined) | 11.1% (inactive)
CCC(C(=O)OCC(=O)Nc1ccccc1-c1ccccc1)c1ccccc1 (centres undefined) | 6.12% (inactive)
COc1ccc(-c2nn(C)c(=O)c3ccccc23)cc1CNC(=O)C1CCCCC1 | 4.54% (inactive)
CCOc1ccc(S(=O)(=O)NCCSc2ccccc2)cc1 | 95.6% (active)
O=C(COC(=O)CCc1nc2ccccc2c(=O)[nH]1)Nc1ccc(N2CCOCC2)cc1 | 12.7% (inactive)
Cc1nc(C(=O)NCc2ccccc2)sc1C1(C)CC(c2cccnc2)=NO1 (centres undefined) | 22.9% (inactive)
NC(=O)C1(C(N)=O)OC1c1ccc(Cl)cc1Cl (centres undefined) | -9.68% (inactive)
COc1cc(/C=N/O)cc(Br)c1OCc1cccc(Cl)c1 | 108% (active)

Structure (SMILES) | inhibition
COC(=O)[C@H](CC(C)C)NC(=O)N1CCCCC1C (some centres undefined) | 16.1% (inactive)
O=C(NNc1ncnc2c1cnn2-c1ccccc1)c1ccco1 | 2.45% (inactive)
Cc1ccc(C)c(SCc2nc3sc(C(=O)O)c(C)c3c(=O)[nH]2)c1 | 5.2% (inactive)
C[n+]1ccccc1C1CCCC/C1=N\Nc1ccc([N+](=O)[O-])cc1[N+](=O)[O-] (centres undefined) | 8.15% (inactive)
CC1(C)CCSC(/C=C/c2ccccc2)=N1 | -147% (inactive)
C=CCNc1scc(-c2ccccc2)[n+]1CC=C | -28.4% (inactive)
COc1ccc2c(c1)c1ncn(Cc3ccccn3)c(=O)c1n2C | 18.8% (inactive)
CC1CC(NC(=O)/C(C#N)=C/c2ccc[nH]2)CC(C)(C)C1 (centres undefined) | -0.59% (inactive)
CCOC(=O)C(=CNNc1ccsc1C(=O)OC)C(=O)OCC | 8.45% (inactive)
O=C(Nc1ccc(S(=O)(=O)N2CCOCC2)cc1)c1ccc2ncsc2c1 | 2.87% (inactive)
CCOC(=O)C1CCN(c2ncnc3c2oc2ccc(Br)cc23)CC1 | 21.9% (inactive)
O=C(COc1ccccc1F)NC1CC1 | 40% (inactive)
Cc1ccc(S(=O)(=O)/N=C(/Nc2ccc3[nH]c(=O)[nH]c3c2)c2ccccc2)cc1 | -16.7% (inactive)
C/C(=N\OC(=O)c1ccccc1)c1c(C)nc2cc(C)ccn12 | 15.7% (inactive)
Cc1ccc(-c2cn3cc(C)ccc3n2)cc1 | 95.9% (active)
FC(F)(F)c1cc(-c2ccco2)nc(N2CCOCC2)n1 | 101% (active)
CC1(C)C2CCC1(C)C(OC(=O)c1ccc(O)cc1)C2 (centres undefined) | 77.6% (active)
Cc1[nH]n(C)c(=O)c1N=Nc1ccc(S(C)(=O)=O)cc1 | 7.35% (inactive)
OC(COc1ccc2c(c1)CCC2)CN1CCN(c2cccc(Cl)c2)CC1 (centres undefined) | 44.8% (inactive)
O=C(Cn1nnc(N2CCCCC2)n1)c1ccc(Cl)c(Cl)c1 | 6.73% (inactive)
COc1ccc(C(=O)N/N=C2\CCS(=O)(=O)c3ccc(F)cc32)cc1OC | -0.83% (inactive)
CCOc1c(Nc2cccc(Cl)c2)c(=O)c1=O | 18.3% (inactive)
